A selection: hits, their analogues and other compounds. The true share with any hit is near 3%.
Sm TGR block: qHTS Assay for the Inhibitors of Schistosoma Mansoni Peroxiredoxins. hit rate 3% among 360,000. Schistosoma mansoni thioredoxin glutathione reductase (TGR), Q962Y6. Potency, µM (series often up to 114 µM), actives largely listed as inhibitors. AID 485364, 2010. purified TGR, DTNB reduction, TNB absorbance 405 nm; also: nearly all actives have a fitted effect of over 60% in size
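Kinetic colorimetric format: TGR-catalysed, NADPH-driven DTNB reduction monitored via TNB absorbance. Enzyme dispensed at 20 nM; compound exposure 15 min at room temperature before reaction start.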
RE007 growth inh: qHTS Assay for Inhibitors of the HIV-1 protein Vpr. S. pombe RE007 Vpr strain, BacTiter-Glo ATP luminescence, 24 h. Potency, µM (titrated, usually from 92.2 µM), most hits filed as inhibitors. hit rate 0.21% among 360,000. AID 651644, 2012; active = well fitted falling curve with a large enough effect; inconclusive = small, poorly fitted or top-dose-only effect; inactive = no such curve, though single readings can be large or run the other way; also: nearly all actives have a fitted effect of over 50% in size
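Fission yeast strain RE007, carrying one chromosomally integrated HIV-1 vpr copy, was seeded at OD 0.01 in PMG+AL medium with 23 nL pinned compound. After 24 h at 30 °C and 99% humidity, viability was read by BacTiter-Glo luminescence.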
TbPYK inhibitor: qHTS of Trypanosoma Brucei Inhibitors. TbPYK enzyme, Kinase-Glo Plus ATP luminescence, 45 min. Potency, µM (doses to about 76.8 µM), most hits filed as inhibitors. hit rate 0.12% among 410,000; also: nearly all actives have a fitted effect of over 50% in size
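In this concentration-response screen, enzyme-free wells defined baseline while DMSO plates tracked drift. Each reaction combined TbPYK, substrate, compound and 130 uM ADP for 45 min at room temperature. Kinase-Glo Plus luminescence gave the signal.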
LmPK inh: qHTS Assay for Inhibitors of Leishmania Mexicana Pyruvate Kinase (LmPK); purified LmPK, Kinase-Glo ATP luminescence, 1 h; AID 1721, 2009; Potency, µM (highest dose often 57.5 µM), most hits filed as inhibitors; Q27686; hit rate 0.37% among 290,000
Target sequence (Q27686 whole entry, looked up): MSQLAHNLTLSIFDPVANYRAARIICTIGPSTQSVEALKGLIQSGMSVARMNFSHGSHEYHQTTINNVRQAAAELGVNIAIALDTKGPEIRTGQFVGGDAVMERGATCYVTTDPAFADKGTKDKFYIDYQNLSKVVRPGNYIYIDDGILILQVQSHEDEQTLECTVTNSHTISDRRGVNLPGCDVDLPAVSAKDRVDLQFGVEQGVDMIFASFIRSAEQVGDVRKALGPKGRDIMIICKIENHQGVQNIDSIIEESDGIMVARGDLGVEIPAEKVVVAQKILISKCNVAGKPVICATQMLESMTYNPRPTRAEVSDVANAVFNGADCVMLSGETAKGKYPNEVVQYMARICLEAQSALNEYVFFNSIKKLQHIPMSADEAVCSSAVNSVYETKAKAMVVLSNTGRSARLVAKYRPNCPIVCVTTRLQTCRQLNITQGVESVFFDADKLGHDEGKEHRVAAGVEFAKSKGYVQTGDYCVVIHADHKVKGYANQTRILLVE
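0.1 nM LmPK, 0.5 mM PEP, 0.1 mM ADP; 50 mM imidazole pH 7.2, 7 mM MgCl2, 50 mM KCl; 1 h RT. Kinase-Glo luminescence readout, normalized to no-enzyme (full inhibition) and uninhibited wells.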
Hits are given with their value; – = inactive; ? = inconclusive; · = no result given; [ ] = remark or other dose. Unless noted, calls follow the shape of the dose curve; as a rule, active = well fitted curve in the direction sought with a large enough effect; inconclusive = small, poorly fitted or top-dose-only effect, or another doubt; inactive = no such curve, though single readings can be large; an effect the other way counts as inactive or inconclusive.

SMILES | Sm TGR block | RE007 growth inh | TbPYK inhibitor | LmPK inh
COc1ccc(-c2coc3c2c(C)cc2oc(=O)c(CC(=O)O)c(C)c23)cc1 | – | · | – | ·
CN(C)c1ccc(-c2ccccc2)nn1 | – | – | – | 25µM
COc1ccc(C)cc1NS(=O)(=O)c1ccc2oc(=O)c3ncn(C)c3c2c1 | – | · | – | ·
CCc1ccc(N2C(=O)CC(N3CCN(c4ccccn4)CC3)C2=O)cc1 (stereo not drawn) | 22.4µM | ? | – | –
Cc1cccc(NS(=O)(=O)c2c(C)nc3sccn3c2=O)c1C | – | · | – | ·
Nc1nc(N2CCN(C(=O)c3ccco3)CC2)nc2ccccc12 | – | – | – | –
COc1ccccc1-n1ncc2c(=O)[nH]c(SCC(=O)Nc3ccc(Cl)cc3)nc21 | – | · | – | ·
O=C(O)C1(S(=O)(=O)CCC(F)=C(F)F)CC1 | 32µM | – | – | –
COc1ccc(C(C(=O)NC2CCCCC2)N(C(=O)CCl)c2ccc(Cl)cc2)cc1 (stereo not drawn) | 1.6µM | – | – | –
Cc1ccc(-c2nnn(CC(=O)N(Cc3ccccc3F)C(C(=O)NC3CCCC3)c3ccncc3)n2)o1 (stereo not drawn) | 40µM | – | – | –
O=c1ncn2nc(Sc3ccc(F)cc3F)ccc2c1-c1c(Cl)cccc1Cl | · | · | – | ·
C=CC[N+]1([C@H]2C[C@H]3[C@@H]4CC[C@H]5C[C@H](O)[C@@H](N6CCOCC6)C[C@]5(C)[C@H]4CC[C@]3(C)[C@H]2OC(C)=O)CCCC1 | · | · | – | ·
Cc1ccc2nc(N3CCN(c4ccccc4)CC3)c(C=O)c(=O)n2c1 | 45µM | – | – | –
COc1ccc(NC(=O)COC(=O)c2ccc([N+](=O)[O-])o2)cc1Cl | 25.1µM | – | – | –
COc1ccccc1CNC(=O)c1ccc(CS(=O)(=O)c2ccc(C)cc2)o1 | 35µM | – | – | –
S=c1[nH]nc(-c2ccco2)n1Cc1ccccc1 | – | – | ? | 14.1µM
COC(=O)c1ccc(NC(=O)CN2C(=O)CC(c3ccccc3)Sc3ccccc32)cc1 (stereo not drawn) | – | · | – | ·
COc1ccc(NC(=S)NC(=O)c2ccc3c(c2)OCCO3)cc1 | · | – | – | ·
CC1(C)OC[C@@H]2O[C@@]3(C(=O)O)OC(C)(C)O[C@@H]3[C@@H]2O1 | · | · | – | ·
O=C(NC1CCCCC1)C(c1cccnc1)N(C(=O)CCl)c1cccc(Cl)c1 (stereo not drawn) | 4µM | – | – | –
COc1cccc(NC(=O)CN(C)C(=O)/C=C/c2ccc3ccccc3n2)c1 | – | – | – | ·
Cc1ccc2nc(-c3cccnc3)oc2c1 | – | – | – | ?
CCN(CC)Cc1cc(C(C)=O)ccc1OCC(C)C | 18µM | – | – | –
O=C1CC(c2ccccc2)Sc2nc3ccccc3n21 (stereo not drawn) | – | – | – | –
COc1cccc(-c2cnc3c(NC(C)=O)cc(-c4ccc(C(=O)N5CCOCC5)cc4)cn23)c1 | · | –[18.4 µM] | – | ·
SMILES | Sm TGR block | RE007 growth inh | TbPYK inhibitor | LmPK inh
Cc1ccccc1NC(=O)Cn1cc(S(=O)(=O)N2CCCC2)c(S(=O)(=O)N2CCCC2)c1 | – | · | – | ·
CCN(Cc1ccccc1)C(=O)C1CCN(S(=O)(=O)c2ccc3c(c2)CCCN3C(C)=O)CC1 | – | · | – | ·
COC(=O)C[C@H]1c2ccccc2[C@H]2C(=C[C@@H](C)[C@H]3C(=O)N(O)C(=O)[C@H]32)N1C(=O)OC | · | · | · | –[11.5 µM]
COc1ccc(Nc2cc(C(=O)NCCCN(C)Cc3ccccc3)c3ccccc3n2)cc1OC | – | · | – | ·
O=C(Nc1ccc(Oc2ccccc2)nc1)C1CCCCN1Cc1ccc(O)cc1 (stereo not drawn) | 32µM | · | · | –
O=C(/C=C/c1ccco1)N1CCN(S(=O)(=O)c2ccc(F)c(F)c2F)CC1 | 5µM | – | – | –
Cc1nc(N2CCOCC2)[nH]c(=O)c1CCC(C)C | – | – | – | –
Cc1cccc(-n2c3nc(=O)n(C)c(=O)c-3cc3c(C)nn(-c4ccccc4)c32)c1C | – | · | – | ·
CN1CCN/C1=C(/C(Cl)=C(Cl)Cl)[N+](=O)[O-] | 1.1µM | – | – | –
Cc1ccc(S(=O)(=O)c2nc(-c3ccccc3Cl)oc2N2CCCCCC2)cc1 | ? | · | – | ·
Cc1sc2nc(CN3CCOCC3)nc(Oc3ccc(NC(=O)c4ccco4)cc3)c2c1C | 28µM | – | – | –
N#C/C(=C/c1ccc(N2CCCCC2)o1)c1cccc(F)c1 | 2.5µM | – | – | –
Cc1ccc(S(=O)(=O)C(CNC(=O)C(=O)NCCc2ccccc2)c2ccco2)cc1 (stereo not drawn) | 44.7µM | · | – | ·
CN1/C(=C\C(=S)NC(=O)c2ccc([N+](=O)[O-])cc2)C(C)(C)c2ccccc21 | – | – | – | –
COc1cc2nc(SCc3cccc(Cl)c3)n3nc(CCn4nc(C)cc4C)nc3c2cc1OC | – | · | – | ·
Clc1ccc(C[n+]2csc3ccccc32)cc1 | 4.5µM | – | ? | –
O=C1NC(=Nc2ccc(O)cc2)S/C1=C\C=C\c1ccco1 | 14µM | – | – | –
O=C(CSc1ncc2c(n1)-c1ccccc1N(Cc1ccccc1)S2(=O)=O)Nc1ccccc1 | – | · | – | ·
CC1(C)Cc2c(C#N)c(N3CCN(C(=O)c4ccccc4)CC3)nc(-c3ccco3)c2CS1 | 3.2µM | – | – | –
COCCN(CCOC)c1ncnc2c1c(-c1ccccc1)cn2-c1ccc(C)c(Cl)c1 | – | · | – | ·
Cc1cc(=O)oc2cc(OCC(=O)N3CCN(C(C)c4ccccc4)CC3)c(Cl)cc12 (stereo not drawn) | – | – | – | ·
CC#CCN(Cc1ccco1)C(=O)c1ccc(OC2CCN(Cc3ccccn3)CC2)cc1 | 79µM | – | – | –
O=C(c1ccc(-c2ccc([N+](=O)[O-])cc2)o1)N1CCCCC1 | 45µM | – | – | –
O=c1ccc(Cl)nn1-c1ccccc1 | · | – | – | ·
Cc1ccc(S(=O)(=O)N2CCc3cc(C(=O)N(C)Cc4ccccc4)ccc32)cc1 | – | · | – | ·
SMILES | Sm TGR block | RE007 growth inh | TbPYK inhibitor | LmPK inh
O=C(NCCc1ccc(Cl)cc1)C(=O)NCC(c1ccco1)S(=O)(=O)c1ccc(Cl)cc1 (stereo not drawn) | 3.98µM | · | – | ·
O=C1OC(Nc2ccc3c(c2)OCO3)c2ccccc21 (stereo not drawn) | 8.9µM | – | ? | –
COc1ccc(N2CSC3=C(C#N)C(c4cc(OC)c(OC)cc4OC)CC(=O)N3C2)c(OC)c1 (stereo not drawn) | 6.3µM | – | 8.9µM | –
O=C(Oc1cccc2cccnc12)c1ccco1 | – | 28.2µM | – | –
COc1ccc(N2C(=O)NC(=O)/C(=C\c3ccccc3[N+](=O)[O-])C2=O)cc1 | 16µM | – | ? | –
Clc1ccc(-c2nc3ccncc3[nH]2)cc1 | – | 40µM | – | 14µM
CN1C(=O)C(Cc2c[nH]c3ccccc23)C(=O)N(C)C1=O | 14µM | · | · | –
Cc1nc(C)c(-c2ccc(SCC(=O)Nc3ccc(Cl)c(Cl)c3)nn2)s1 | – | · | – | ·

Screening results from PubChem BioAssay.
